# Experimental data reported in the supplement of paper PMC10849652.
# Of roughly 8,800 targets only a part is listed; those with a hit were picked by preference. About 0.5% of all pairs of compound and target were hits. Unmarked numbers belong to inactive results.
# How the values were obtained:
# Test in all cases: log2 fold change, soluble protein after heating vs DMSO (PISA); higher = thermal stabilisation; K562 lysate, 10 uM; active = over 0.2 and 3.5 SD of the protein, either way, in both replicates (recomputed)
# nilotinib = compound: Cc1cn(-c2cc(NC(=O)c3ccc(C)c(Nc4nccc(-c5cccnc5)n4)c3)cc(C(F)(F)F)c2)cn1 [nilotinib]
# Method in brief: (§1)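 A 30 min treatment with 10 μM compound was applied to crude K562 extract at 1 mg/mL protein in PBS pH 7.4 with 1 mM MgCl2. Heating for 3 min spanned 48°C-58°C, after which aliquots were pooled, adjusted to 0.5% NP-40 at 4°C and spun at 21,000xg for 90 min. TMTpro 16plex LC-MS/MS of the supernatant, with channel sums equalised, gave values recorded as log-two fold change in thermal stability against solvent controls, from duplicates.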
# [1] = compound: Cc1nc(Nc2n[nH]c3c2CN(C(=O)N[C@H](CN(C)C)c2ccccc2)C3(C)C)c2sccc2n1
# Method in brief: as §1
# dasatinib = compound: Cc1nc(Nc2ncc(C(=O)Nc3c(C)cccc3Cl)s2)cc(N2CCN(CCO)CC2)n1 [dasatinib]
# Method in brief: as §1
# [2] = compound: Cc1ncc(-c2ccnc(Nc3ccc(S(C)(=O)=O)cc3)n2)n1C(C)C
# Method in brief: as §1
# [3] = compound: Cn1cc(-c2ccc3c(c2)CCN3C(=O)Cc2cccc(C(F)(F)F)c2)c2c(N)ncnc21
# Method in brief: as §1
# quisinostat = compound: Cn1cc(CNCC2CCN(c3ncc(C(=O)NO)cn3)CC2)c2ccccc21 [quisinostat]
# Method in brief: as §1
# tipifarnib = compound: Cn1cncc1[C@@](N)(c1ccc(Cl)cc1)c1ccc2c(c1)c(-c1cccc(Cl)c1)cc(=O)n2C [tipifarnib]
# Method in brief: as §1
# [4] = compound: NC(=O)Nc1cc(-c2cccc(F)c2)sc1C(=O)N[C@H]1CCCNC1
# Method in brief: as §1
# [5] = compound: NC(=O)c1cnc(N[C@@H]2CCCC[C@@H]2N)nc1Nc1cccc(-n2nccn2)c1
# Method in brief: as §1
# [6] = compound: NC1(c2ccc(-c3nc4ccn5c(=O)[nH]nc5c4cc3-c3ccccc3)cc2)CCC1
# Method in brief: as §1
# UniProt Q9H0C8, sequence (Q9H0C8 whole entry, looked up): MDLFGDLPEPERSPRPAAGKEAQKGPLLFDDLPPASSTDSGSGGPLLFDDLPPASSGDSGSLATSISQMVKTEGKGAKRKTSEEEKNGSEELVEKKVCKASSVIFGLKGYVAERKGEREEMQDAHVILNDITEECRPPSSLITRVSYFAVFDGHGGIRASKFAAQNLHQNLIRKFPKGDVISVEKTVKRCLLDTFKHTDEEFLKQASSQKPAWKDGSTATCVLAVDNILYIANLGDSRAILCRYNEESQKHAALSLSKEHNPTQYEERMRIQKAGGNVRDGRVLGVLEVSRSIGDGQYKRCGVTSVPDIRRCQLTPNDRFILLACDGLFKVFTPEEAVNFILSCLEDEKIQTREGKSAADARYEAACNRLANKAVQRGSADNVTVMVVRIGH
# UniProt Q13547, sequence (Q13547 whole entry, looked up): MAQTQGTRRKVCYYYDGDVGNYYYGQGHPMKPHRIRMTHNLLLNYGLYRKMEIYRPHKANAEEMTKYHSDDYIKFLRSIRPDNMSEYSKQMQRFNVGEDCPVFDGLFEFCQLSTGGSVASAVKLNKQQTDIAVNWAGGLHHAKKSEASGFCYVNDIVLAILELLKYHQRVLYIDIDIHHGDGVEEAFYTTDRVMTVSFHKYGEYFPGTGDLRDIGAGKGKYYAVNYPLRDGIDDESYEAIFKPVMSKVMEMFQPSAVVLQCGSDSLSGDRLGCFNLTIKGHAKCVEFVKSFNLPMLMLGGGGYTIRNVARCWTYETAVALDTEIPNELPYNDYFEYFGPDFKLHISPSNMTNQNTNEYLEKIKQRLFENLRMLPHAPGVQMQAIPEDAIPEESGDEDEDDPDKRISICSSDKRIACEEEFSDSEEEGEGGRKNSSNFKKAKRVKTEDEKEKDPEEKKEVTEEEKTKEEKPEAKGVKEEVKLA
# UniProt Q7Z4V5, sequence (Q7Z4V5 whole entry, looked up): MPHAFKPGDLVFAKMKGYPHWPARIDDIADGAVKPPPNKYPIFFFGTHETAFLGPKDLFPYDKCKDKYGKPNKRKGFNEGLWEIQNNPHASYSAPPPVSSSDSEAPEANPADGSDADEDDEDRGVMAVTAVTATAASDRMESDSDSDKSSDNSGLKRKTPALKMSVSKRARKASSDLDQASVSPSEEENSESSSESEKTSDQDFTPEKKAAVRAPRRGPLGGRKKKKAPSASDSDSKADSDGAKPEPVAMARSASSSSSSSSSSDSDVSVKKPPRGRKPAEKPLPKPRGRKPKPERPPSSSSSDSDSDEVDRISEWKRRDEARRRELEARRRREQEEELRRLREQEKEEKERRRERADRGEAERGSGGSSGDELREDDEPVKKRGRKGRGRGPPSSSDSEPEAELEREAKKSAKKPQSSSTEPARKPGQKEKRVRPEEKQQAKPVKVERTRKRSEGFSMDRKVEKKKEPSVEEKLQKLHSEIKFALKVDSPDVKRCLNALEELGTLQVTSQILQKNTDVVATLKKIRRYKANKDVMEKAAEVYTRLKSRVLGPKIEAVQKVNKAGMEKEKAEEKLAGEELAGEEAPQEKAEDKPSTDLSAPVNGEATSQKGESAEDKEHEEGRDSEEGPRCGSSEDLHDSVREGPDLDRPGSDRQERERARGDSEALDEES
# UniProt Q8TDG4, sequence (Q8TDG4 whole entry, looked up): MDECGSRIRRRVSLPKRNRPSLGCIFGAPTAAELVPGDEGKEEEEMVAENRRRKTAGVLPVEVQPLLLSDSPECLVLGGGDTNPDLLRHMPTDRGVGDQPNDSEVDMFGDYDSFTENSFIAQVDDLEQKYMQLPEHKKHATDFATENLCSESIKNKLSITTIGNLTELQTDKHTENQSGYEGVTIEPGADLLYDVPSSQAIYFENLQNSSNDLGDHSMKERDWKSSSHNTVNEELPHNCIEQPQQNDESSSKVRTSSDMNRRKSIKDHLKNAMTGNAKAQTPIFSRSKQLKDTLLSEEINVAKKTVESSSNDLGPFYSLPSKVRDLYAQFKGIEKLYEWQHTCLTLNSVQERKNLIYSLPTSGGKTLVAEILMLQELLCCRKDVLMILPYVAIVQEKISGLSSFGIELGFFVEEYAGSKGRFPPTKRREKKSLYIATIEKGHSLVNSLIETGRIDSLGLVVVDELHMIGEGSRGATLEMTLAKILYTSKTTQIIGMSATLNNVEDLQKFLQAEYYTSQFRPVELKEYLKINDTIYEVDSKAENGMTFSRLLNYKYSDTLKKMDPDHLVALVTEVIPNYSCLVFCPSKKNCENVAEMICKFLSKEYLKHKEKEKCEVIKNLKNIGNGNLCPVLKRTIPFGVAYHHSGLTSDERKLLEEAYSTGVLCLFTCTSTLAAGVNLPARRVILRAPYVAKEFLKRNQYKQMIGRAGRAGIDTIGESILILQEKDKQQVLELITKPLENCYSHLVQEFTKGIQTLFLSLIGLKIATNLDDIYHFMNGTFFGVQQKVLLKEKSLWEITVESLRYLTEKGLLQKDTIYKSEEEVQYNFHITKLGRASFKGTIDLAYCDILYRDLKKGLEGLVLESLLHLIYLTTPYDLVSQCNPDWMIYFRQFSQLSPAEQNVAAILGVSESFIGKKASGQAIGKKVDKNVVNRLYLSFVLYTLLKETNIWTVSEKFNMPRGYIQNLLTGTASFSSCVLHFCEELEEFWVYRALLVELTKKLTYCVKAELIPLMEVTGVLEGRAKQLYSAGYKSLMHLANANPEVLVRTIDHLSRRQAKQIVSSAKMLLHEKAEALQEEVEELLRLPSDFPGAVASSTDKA
# UniProt P11142, sequence (P11142 whole entry, looked up): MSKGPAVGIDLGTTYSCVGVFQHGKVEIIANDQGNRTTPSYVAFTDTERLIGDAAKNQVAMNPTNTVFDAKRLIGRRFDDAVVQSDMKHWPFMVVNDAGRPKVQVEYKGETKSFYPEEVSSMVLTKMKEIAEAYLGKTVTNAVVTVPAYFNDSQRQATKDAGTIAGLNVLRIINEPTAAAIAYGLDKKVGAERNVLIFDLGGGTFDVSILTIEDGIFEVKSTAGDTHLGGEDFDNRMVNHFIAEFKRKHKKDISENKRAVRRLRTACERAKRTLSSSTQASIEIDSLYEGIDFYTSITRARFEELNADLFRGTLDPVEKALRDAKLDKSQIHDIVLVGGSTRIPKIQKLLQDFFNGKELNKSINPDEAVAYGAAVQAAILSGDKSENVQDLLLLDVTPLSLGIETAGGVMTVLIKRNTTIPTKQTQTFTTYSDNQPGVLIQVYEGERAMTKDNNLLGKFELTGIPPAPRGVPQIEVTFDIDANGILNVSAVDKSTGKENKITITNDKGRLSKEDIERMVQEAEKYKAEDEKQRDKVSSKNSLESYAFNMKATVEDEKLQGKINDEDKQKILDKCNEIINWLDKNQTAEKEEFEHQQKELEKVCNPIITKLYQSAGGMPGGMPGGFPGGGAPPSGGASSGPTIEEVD
# UniProt P41229, sequence (P41229 whole entry, looked up): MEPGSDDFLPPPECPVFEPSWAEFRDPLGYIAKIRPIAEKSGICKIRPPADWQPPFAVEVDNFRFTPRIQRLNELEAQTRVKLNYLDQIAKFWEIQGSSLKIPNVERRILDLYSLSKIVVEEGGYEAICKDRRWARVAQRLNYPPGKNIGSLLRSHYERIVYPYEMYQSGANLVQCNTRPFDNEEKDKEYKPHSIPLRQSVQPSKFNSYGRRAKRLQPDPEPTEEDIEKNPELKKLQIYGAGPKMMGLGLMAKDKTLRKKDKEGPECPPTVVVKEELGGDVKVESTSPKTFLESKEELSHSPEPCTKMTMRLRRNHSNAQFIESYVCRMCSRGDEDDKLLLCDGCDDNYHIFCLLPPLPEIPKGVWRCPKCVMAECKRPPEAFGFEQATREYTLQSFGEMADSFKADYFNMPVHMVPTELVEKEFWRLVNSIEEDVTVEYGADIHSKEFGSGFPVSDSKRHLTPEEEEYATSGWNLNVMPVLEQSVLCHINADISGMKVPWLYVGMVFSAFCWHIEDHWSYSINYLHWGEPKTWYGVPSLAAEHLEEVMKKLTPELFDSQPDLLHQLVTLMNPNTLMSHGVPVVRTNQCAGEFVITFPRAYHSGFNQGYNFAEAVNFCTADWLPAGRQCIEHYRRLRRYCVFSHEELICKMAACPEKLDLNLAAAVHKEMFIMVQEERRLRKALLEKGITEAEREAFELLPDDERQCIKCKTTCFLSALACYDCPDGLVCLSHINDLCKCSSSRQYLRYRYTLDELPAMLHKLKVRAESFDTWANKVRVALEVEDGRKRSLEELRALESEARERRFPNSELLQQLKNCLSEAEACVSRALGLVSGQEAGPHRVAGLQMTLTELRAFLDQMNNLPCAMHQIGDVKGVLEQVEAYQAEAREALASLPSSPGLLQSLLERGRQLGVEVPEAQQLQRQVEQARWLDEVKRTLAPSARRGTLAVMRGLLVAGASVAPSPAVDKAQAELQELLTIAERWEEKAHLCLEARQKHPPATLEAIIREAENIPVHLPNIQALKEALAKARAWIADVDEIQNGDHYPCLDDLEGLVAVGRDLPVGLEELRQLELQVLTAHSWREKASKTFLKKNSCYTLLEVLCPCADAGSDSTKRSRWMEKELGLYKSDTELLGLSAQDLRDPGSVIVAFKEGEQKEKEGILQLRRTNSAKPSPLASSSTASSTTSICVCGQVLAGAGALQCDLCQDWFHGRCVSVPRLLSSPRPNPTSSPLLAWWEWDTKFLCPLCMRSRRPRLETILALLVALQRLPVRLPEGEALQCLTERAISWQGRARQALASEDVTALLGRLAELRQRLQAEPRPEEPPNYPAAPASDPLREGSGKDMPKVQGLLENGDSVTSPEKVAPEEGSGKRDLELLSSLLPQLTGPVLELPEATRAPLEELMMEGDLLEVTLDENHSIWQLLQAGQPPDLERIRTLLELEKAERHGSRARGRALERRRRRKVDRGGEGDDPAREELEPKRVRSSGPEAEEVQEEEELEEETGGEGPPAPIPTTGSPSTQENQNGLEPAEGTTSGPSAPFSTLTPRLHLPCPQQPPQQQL
# UniProt Q9BUE6, sequence (Q9BUE6 whole entry, looked up): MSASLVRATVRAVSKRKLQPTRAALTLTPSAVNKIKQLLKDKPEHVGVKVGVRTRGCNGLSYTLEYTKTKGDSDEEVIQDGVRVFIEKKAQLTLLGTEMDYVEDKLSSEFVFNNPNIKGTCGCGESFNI
Target,log2 fold change (nilotinib),log2 fold change [1],log2 fold change (dasatinib),log2 fold change [2],log2 fold change [3],log2 fold change (quisinostat),log2 fold change (tipifarnib),log2 fold change [4],log2 fold change [5],log2 fold change [6]
HSPA14 (UniProt Q0VDF9),-0.032,-0.001,-0.018,0.009,0.034,-0.026,0.021,0.037,0.001,-0.025
HEATR3 (UniProt Q7Z4Q2),0.023,-0.021,-0.042,-0.031,0.062,-0.078,0.019,0.033,-0.015,0.001
HDGFL2 isoform 2 (UniProt Q7Z4V5),-0.005,-0.005,0.014,-0.021,-0.023,-0.061,0.003,0.011,-0.001,-0.02
GSTZ1 (UniProt G3V4T6),0.026,0.009,-0.024,-0.016,0.083,0.016,0.014,0.029,-0.012,-0.007
HSPA8 (UniProt P11142),-0.01,0.002,0.013,0.004,-0.007,0.022,0,-0.024,-0.008,0.003
INPPL1 (UniProt O15357),-0.007,-0.001,-0.031,-0.02,0.035,0,-0.026,0.032,0.028,0.003
ISCA1 isoform 2 (UniProt Q9BUE6),0.043,0.251,0,0.111,-0.002,0.025,0.026,-0.05,-0.007,0.013
GTF2H4 (UniProt Q92759),0.006,0.021,0.003,0.019,-0.011,-0.029,-0.008,0.07,0.04,-0.08
KDM5C (UniProt P41229),-0.021,-0.005,-0.032,0.022,0.033,-0.084,0.037,0.032,-0.037,-0.032
KDM1A (UniProt O60341),-0.009,0.007,-0.023,0.005,0.012,-0.045,-0.052,0.029,0.007,-0.026
KHDRBS1 (UniProt Q07666),-0.032,-0.012,-0.048,-0.011,-0.003,0.037,0.032,0.005,0.011,0.028
HDAC1 (UniProt Q13547),0.01,-0.024,-0.021,-0.019,0.028,0.857 (active),-0.041,-0.033,0.03,0.009
ILKAP (UniProt Q9H0C8),0.023,-0.01,0.025,-0.094,-0.009,0.011,-0.005,0.005,0.026,0.044
KATNBL1 (UniProt Q9H079),-0.057,-0.143,0.068,-0.159,-0.073,0.035,0.198,0.158,0.017,0.023
HELQ (UniProt Q8TDG4),-0.486 (active),-0.433 (active),0.021,0.051,-0.028,-0.024,0.033,-0.013,0.122,0.009
GTF2I (UniProt P78347),0.001,0.002,-0.042,-0.011,0.035,-0.006,-0.008,0.034,0,-0.014
